Only some compounds are listed: those with a hit (about 9.6% of all), similar ones and a draw of the others.
USP17 block – blocks human USP17 ubiquitin-rhodamine cleavage; inhibition, % at 50 µM; purified USP17, Ub-rhodamine cleavage fluorescence, 3 h; hit rate 6.5% among 47,000; A8MUK1
Target sequence (A8MUK1 whole entry, looked up): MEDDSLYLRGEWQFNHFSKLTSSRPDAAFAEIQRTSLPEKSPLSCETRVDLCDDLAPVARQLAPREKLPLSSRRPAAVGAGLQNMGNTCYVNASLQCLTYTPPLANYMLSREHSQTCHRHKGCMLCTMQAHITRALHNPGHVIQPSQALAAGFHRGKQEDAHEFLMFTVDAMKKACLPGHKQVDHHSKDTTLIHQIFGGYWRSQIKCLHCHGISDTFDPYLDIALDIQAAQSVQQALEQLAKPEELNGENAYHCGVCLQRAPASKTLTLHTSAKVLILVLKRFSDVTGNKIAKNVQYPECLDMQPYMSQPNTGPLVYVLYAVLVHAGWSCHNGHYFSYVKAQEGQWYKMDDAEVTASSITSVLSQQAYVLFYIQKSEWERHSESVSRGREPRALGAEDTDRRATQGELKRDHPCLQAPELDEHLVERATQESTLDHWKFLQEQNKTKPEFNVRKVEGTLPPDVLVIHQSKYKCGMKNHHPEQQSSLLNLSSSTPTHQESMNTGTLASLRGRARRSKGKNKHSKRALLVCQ
USP30 inh – blocks human USP30 ubiquitin-rhodamine cleavage; purified USP30, Ub-rhodamine cleavage fluorescence; Q70CQ3; inhibition, % at 25 µM; hit rate 5.3% among 47,000
Starred values were filed as active, the others as inactive; · = not tested or not shown. No stated cut-off is given here; in the data, active means inhibition above about 30%; inactive means the rest.

SMILES	USP17 block	USP30 inh
COc1ccc(-c2nc3c(c(=O)c4ccccc4n3C)c(=O)n2CC(C)C)cc1	33.7*	28.0
Fc1ccccc1-c1nc(-c2ccncc2)ncc1-c1nnnn1-c1ccccc1	4.1	11.4
Cc1cccc(-c2cc(C(=O)Nc3ccccc3F)[nH]n2)c1O	89.7*	57.7*
CN1CCN(C(=O)c2c3c(NCC4CC4)ncnc3n3ccccc23)CC1	-81.4	-388.7
Cc1ccc(-c2nc(C(N)=O)c3[nH]c(=O)n(CCc4ccccc4)c3n2)o1	-12.8	-56.5
Cc1ccc(NC(=O)Cn2c(Nc3ccc(F)cc3)nc(C)cc2=O)cc1	77.6*	66.7*
Cc1cc(=O)n(CC(=O)Nc2ccccc2)c(Nc2ccc(F)cc2)n1	69.2*	62.7*
CCc1ccc(NC(=O)Cn2c(-c3nc(C)no3)cccc2=O)cc1	2.8	26.8
COc1cccc(-c2ccccc2NC(=O)C2CCN(Cc3nc(C)c(C)nc3C)CC2)c1	-19.5	·
Cc1ccc2nc(CN(C)c3ccccc3)cc(=O)n2c1	35.8*	-135.5
O=C(N[C@@H](Cc1ccccc1)c1nc2ccccc2[nH]1)c1ccncc1	24.5	-8.6
CC1CCN(c2ncc(S(C)(=O)=O)c(C3CCN(C(=O)C(C)(C)C)CC3)n2)CC1	2.0	22.5
CC(=O)Nc1ccc(OCC(=O)N2CCN(c3ccccc3F)CC2)nc1	-6.2	0.2
O=C(NCCc1ccccn1)c1nc2c(s1)CCCN2C(=O)C1CC1	-20.9	-13.2
CC(=O)C1C(=O)C=C(c2ccccc2)CC1c1ccccc1 (stereo not drawn)	31.5*	2.6
COc1ccccc1CC(=O)Nc1cccn2c(C)nnc12	8.3	8.1
O=C(CN1C(=O)[C@H]2CCCN2c2ncccc21)Nc1cccc2c1CCCC2	0.5	-55.7
CN1CCN(C(=O)c2ccc(CNS(=O)(=O)c3ccc(Br)cc3)cc2)CC1	-1.8	0.0
O=C(Cn1cnc2c(cnn2-c2ccccc2)c1=O)Nc1cccc([N+](=O)[O-])c1	42.3*	-20.2
O=C(CSc1nc2c(cnn2-c2ccccc2)c(=O)[nH]1)Nc1ccc(Cl)cc1F	-26.5	30.1*
COC(=O)c1ccc2c(=O)n(CCCCCC(=O)NCCC3=CCCCC3)c(=O)[nH]c2c1	12.8	-1.7
O=S(=O)(NNc1nc2ccccc2nc1C(F)(F)F)c1ccc(Br)cc1	12.7	36.4*
O=C(NCc1ccc2c(c1)OCO2)c1nn(C23CC4CC(CC(C4)C2)C3)cc1[N+](=O)[O-]	6.5	62.2*
CCOC(=O)C(C)Sc1nnc(CNC(=O)C23CC4CC(CC(C4)C2)C3)n1-c1ccc(OC)cc1 (stereo not drawn)	-1.1	1.4
Cc1cccc(Nc2nc(C)cc(=O)n2CC(=O)Nc2ccccc2)c1	20.0	30.3*
SMILES	USP17 block	USP30 inh
CCc1ccc(NC(=O)Cc2nnc3ccc(-c4nc(C)no4)cn23)cc1	-1.0	-32.0
N#Cc1ccc(-c2nc(-c3cn(Cc4cccc(F)c4)nn3)no2)cc1	35.8*	-32.3
CCn1c(=O)n(CC(=O)c2ccccc2)c2c(C(N)=O)nc(-c3ccc(C)o3)nc21	34.1*	-18.1
O=S(=O)(c1ccc(F)cc1)N1CCN(c2cnn3cnnc3c2)CC1	7.4	5.1
c1ccc(C(Nc2ncnc3sccc23)c2ccco2)cc1 (stereo not drawn)	12.0	-103.1
CCN1CCC2(CC1)N=C(c1ccccc1)CC(c1cccc(OC)c1O)N2 (stereo not drawn)	4.0	-53.5
CCS(=O)(=O)N1CCc2cc(C(=O)Nc3ccc4c(c3)OCCO4)ccc21	5.2	3.6
COc1cccc(CNC(=O)Cn2c(C)nc3onc(C)c3c2=O)c1	3.6	9.2
NC(=O)c1ccc(C(=O)N(Cc2ccco2)C2CCCC2)cc1	-19.1	-0.8
COc1cccc(CNC(=O)c2nc3c(s2)CCNCC3)c1	33.8*	-9.5
COc1ccc(Nc2nnc(Cc3ccc(Cl)cc3)c(=O)[nH]2)cc1	-3.5	4.4
COc1ccc(NC(=O)Cn2c(=O)n(CCC(=O)N3CCc4ccccc4C3)c(=O)c3ccccc32)cc1Cl	·	18.6
COc1ccc2nc(Nc3ncc4c(n3)CCCC4=O)nc(C)c2c1	37.7*	51.6*
COc1ccccc1CNC(=O)C(=O)c1cn(CC(=O)N2CCCCC2)c2ccccc12	15.5	25.7
N#Cc1cccc(S(=O)(=O)NC2CCN(c3ccc(F)cc3)C2=O)c1 (stereo not drawn)	0.3	16.4
CCC(=O)N1c2ccc(S(=O)(=O)NCC(=O)NCc3ccc(C)cc3)cc2CC1C (stereo not drawn)	14.8	34.2*
O=C(Nc1cccc(C(F)(F)F)c1)N1CCCn2c(nc3ccccc32)C1	36.9*	78.7*
O=S(=O)(c1ccccc1)N1CCc2nc3ccccc3n2CC1	29.8	7.8
Cc1sc(NC(=O)CN2CCOCC2)nc1-c1ccc2c(c1)CCN2C(=O)C(C)C	-7.5	-29.6
COc1cc(-c2oc3cc(OC)c(OC)c(O)c3c(=O)c2OC)ccc1O	1.4	-28.2
Cn1nc(C2CCN(C(=O)Cc3cccc(F)c3)CC2)c2nccnc21	33.7*	-9.0
CCCCOc1ccc(C(=O)NC2(c3nc(-c4cccnc4)no3)CCCCC2)cc1	17.2	32.4*
Cc1c(C(=O)NC2CC2)nnn1-c1cccc2c1CCN(Cc1ccccn1)C2	-84.1	-396.2
Cc1cc(C)n(-c2ccc(C(=O)Nc3cccc(S(=O)(=O)N4CCCC4)c3)cc2)n1	28.8	74.2*
O=C(CCc1c[nH]c2ccccc12)N1CCN(C(=O)c2ccncc2)CC1	-1.8	3.7
SMILES	USP17 block	USP30 inh
Cc1c(C)n(CCCO)c2ncn3nc(-c4ccc(C(C)(C)C)cc4)nc3c12	14.7	12.6
C[C@@H](NC(=O)Cc1ccc(F)cc1)c1nc2cc(-c3ccccc3F)ncn2n1	16.0	8.3
Cc1ccc(Nc2cc(C(=O)NC3CCC(C)CC3)c3ccccc3n2)c(C)c1 (stereo not drawn)	5.3	19.4
CC(=O)Nc1ccc2nc(NC(=O)c3cc(C)n(C)n3)sc2c1	-9.7	3.8
Cc1sc2nc(CNc3ccc(Br)cc3)[nH]c(=O)c2c1-c1ccccc1	-62.9	-277.6
COc1ccc(Cn2cccc2-c2nc(-c3ccncc3)no2)cc1	1.4	-50.1
O=S1(=O)c2ccccc2O[C@H]2CCN(Cc3ccccn3)CC[C@@H]2N1CC1CC1	-61.3	-315.3
COc1ccc(-c2cc(C(C)=O)c(C)n2CCC(=O)Nc2ccc(OC)cc2OC)cc1	33.5*	81.5*
Cc1ccccc1Cn1c(=O)n(CCC(=O)NCc2ccco2)c(=O)c2ccccc21	-1.9	-5.2
O=C(CCc1ccccc1)N(CC1CCCO1)c1nc2ccccc2s1 (stereo not drawn)	21.0	55.8*
CCOCc1ccc(C(=O)N[C@H](C)c2nc3cc(-c4ccc(OC)cc4)ncn3n2)cc1	13.2	40.7*
Cc1ccc(CSc2nc3c(c(N4CC(C)OC(C)C4)n2)CCCC3)cc1 (stereo not drawn)	-5.5	-2.8
Cc1ccc(NC(=O)CSc2nnc(-c3n[nH]c4c3CCC4)n2N)cc1C	4.7	20.7
COc1ccccc1OCCN(C)Cc1c([C@@H]2CCCO2)[nH]c2ncccc12	4.4	7.2

High-throughput results (PubChem BioAssay)
